Assay results as given in PubChem BioAssay (Tox21).
A number with no mark means an inactive call. Results filed as inconclusive are left out. Where a call stands in place of a potency, no number is given. The source made the active and inactive calls. Unless noted, calls follow the shape of the dose curve; as a rule, active = well fitted curve in the direction sought with a large enough effect in the repeat runs; inconclusive = weak or mixed curves; inactive = no such curve, though single readings can be large; an effect the other way counts as inactive or inconclusive.

Key:
[1] = target: Thyrotropin-releasing hormone receptor (Homo sapiens) (UniProt P34981); assay: qHTS assay to identify small molecule agonists of the thyrotropin-releasing hormone receptor (TRHR) signaling pathway (AID 1346891; calls by dose curve; also: series mostly up to about 58 µM)
Chain of Thyrotropin-releasing hormone receptor (Homo sapiens) (P34981 whole entry, looked up): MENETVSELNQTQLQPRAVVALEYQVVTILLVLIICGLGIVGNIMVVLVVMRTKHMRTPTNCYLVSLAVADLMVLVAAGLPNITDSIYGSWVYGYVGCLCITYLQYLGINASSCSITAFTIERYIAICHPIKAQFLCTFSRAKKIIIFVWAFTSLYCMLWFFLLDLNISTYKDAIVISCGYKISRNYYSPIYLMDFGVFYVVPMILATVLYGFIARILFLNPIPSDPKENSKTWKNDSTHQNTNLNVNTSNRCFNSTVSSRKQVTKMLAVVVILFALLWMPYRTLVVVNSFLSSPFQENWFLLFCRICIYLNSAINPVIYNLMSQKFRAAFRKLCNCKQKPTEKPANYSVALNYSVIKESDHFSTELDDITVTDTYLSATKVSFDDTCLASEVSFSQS
How it was run: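 Screening of agonists relied on calcium signalling in HEK293 cells expressing human TRHR: dye loading 2 h at 37 °C preceded compound addition and a 3-min fluorescence time course.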

[2] = Human pregnane X receptor (PXR) small molecule agonists, qHTS cell viability counter screen (AID 1346977); also: nearly all actives have a fitted effect of over 50% in size; also: potency is read from the fitted curve at half-maximal effect
How it was run: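 Tox21 qHTS format; PXR-Luc HepG2, 2,000/well, charcoal-stripped FBS 5%. Cpd exposure 24hr. Read: CellTiter-Fluor fluorescence, multiplexed with luciferase.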

[3] = Caspase-3/7 induction in HepG2 cells by small molecules, qHTS assay (AID 1346978); also: nearly all actives have a fitted effect of over 15% in size; also: potency is read from the fitted curve at half-maximal effect
How it was run: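 Caspase-3/7 induction was measured by Caspase-Glo 3/7 luminescence (30 min, room temperature) after a 17 hr compound exposure of wild-type HepG2 cells seeded at 2,000 per well and pre-incubated 5 hr.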

[4] = Caspase-3/7 induction in CHO-K1 cells by small molecules, qHTS assay (AID 1346980); also: nearly all actives have a fitted effect of over 15% in size; also: potency is read from the fitted curve at half-maximal effect
How it was run: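 Luminescent Caspase-Glo 3/7 read (30min, room temperature) quantified apoptosis induction. Cells were wild-type CHO-K1, treated with compound for 17hr at 37 C and 5% CO2.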

[5] = Caspase-3/7 induction in HepG2 cells by small molecules, qHTS cell viability counter screen (AID 1346981); also: nearly all actives have a fitted effect of over 30% in size; also: potency is read from the fitted curve at half-maximal effect
How it was run: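 Viability determined by CellTiter-Fluor fluorescence in HepG2 wells also used for the luminescent Caspase-Glo 3/7 read. Compounds were present for 16 hr at 37 C, 5% CO2 before reagent addition.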

[6] = target: Nuclear receptor subfamily 1 group I member 2 (Homo sapiens) (UniProt O75469); assay: Human pregnane X receptor (PXR) small molecule agonists, qHTS assay (AID 1346982); also: nearly all actives have a fitted effect of over 35% in size; also: potency is read from the fitted curve at half-maximal effect
Chain of Nuclear receptor subfamily 1 group I member 2 (Homo sapiens) (O75469 whole entry, looked up): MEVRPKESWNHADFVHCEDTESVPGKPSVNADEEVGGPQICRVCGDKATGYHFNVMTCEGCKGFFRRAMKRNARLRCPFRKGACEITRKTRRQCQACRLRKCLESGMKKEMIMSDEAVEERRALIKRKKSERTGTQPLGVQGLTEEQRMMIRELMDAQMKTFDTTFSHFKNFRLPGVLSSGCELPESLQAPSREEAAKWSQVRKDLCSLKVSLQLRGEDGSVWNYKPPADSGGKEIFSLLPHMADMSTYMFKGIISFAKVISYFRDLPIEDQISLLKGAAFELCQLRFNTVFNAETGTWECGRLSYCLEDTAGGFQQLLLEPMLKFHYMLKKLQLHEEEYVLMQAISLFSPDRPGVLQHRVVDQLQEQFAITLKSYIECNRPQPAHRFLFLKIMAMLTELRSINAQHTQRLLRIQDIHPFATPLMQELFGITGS
How it was run: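 Compound-induced hPXR transactivation of a CYP3A4 luciferase reporter was scored in HepG2 PXR-Luc cells over 24 hr at 37 C, 5% CO2, by luminescence.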

[7] = Caspase-3/7 induction in CHO-K1 cells by small molecules, qHTS cell viability counter screen (AID 1346979); also: nearly all actives have a fitted effect of over 35% in size; also: potency is read from the fitted curve at half-maximal effect
How it was run: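 CellTiter-Fluor viability check, qHTS format: wild-type CHO-K1, 16hr compound treatment, 1hr reagent incubation, fluorescence read.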

[8] = target: Nuclear receptor subfamily 1 group I member 2 (Rattus norvegicus) (UniProt Q9R1A7); assay: Rat pregnane X receptor (rPXR) activation by small molecules, qHTS assay (AID 1346983); details: rPXR luciferase reporter cells, One-Glo luminescence, 24 h; max activation: active compounds read high; also: nearly all actives have a fitted effect of over 20% in size; also: potency is read from the fitted curve at half-maximal effect
Chain of Nuclear receptor subfamily 1 group I member 2 (Rattus norvegicus) (Q9R1A7 whole entry, looked up): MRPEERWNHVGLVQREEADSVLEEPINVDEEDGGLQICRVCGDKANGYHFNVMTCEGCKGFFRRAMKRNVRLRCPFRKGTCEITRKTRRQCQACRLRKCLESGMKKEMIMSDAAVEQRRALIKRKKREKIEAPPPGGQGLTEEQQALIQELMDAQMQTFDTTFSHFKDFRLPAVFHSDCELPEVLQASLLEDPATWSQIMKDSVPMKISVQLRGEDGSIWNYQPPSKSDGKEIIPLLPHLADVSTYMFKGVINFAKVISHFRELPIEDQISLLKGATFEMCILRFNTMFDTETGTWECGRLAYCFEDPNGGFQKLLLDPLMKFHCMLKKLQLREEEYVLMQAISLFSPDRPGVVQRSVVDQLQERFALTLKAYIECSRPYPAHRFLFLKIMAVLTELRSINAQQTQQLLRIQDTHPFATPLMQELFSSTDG
How it was run: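 Luminescent readout (One-Glo luciferase, 30 min room temperature) followed 24 hr compound treatment at 37 C of rPXR cells plated 2,000 per well and preincubated 5hr; qHTS format with compounds delivered in DMSO.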

[9] = target: Nuclear receptor subfamily 1 group I member 2 (Homo sapiens) (UniProt O75469); assay: CYP3A4 induction through human pregnane X receptor (PXR) by small molecules, qHTS assay (AID 1346984); also: nearly all actives have a fitted effect of over 40% in size
How it was run: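 Readings come from a luciferase reporter: DPX-2 cells, which are HepG2 cotransfected with PXR and a CYP3A4-promoter construct, were exposed to test compounds for 24 h at 37C before One-Glo detection.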

[10] = target: Nuclear receptor subfamily 1 group I member 2 (Homo sapiens) (UniProt O75469); assay: Human pregnane X receptor (PXR) activation by small molecules, qHTS assay (AID 1346985); also: nearly all actives have a fitted effect of over 40% in size; also: potency is read from the fitted curve at half-maximal effect
How it was run: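 DPX-2 cells (HepG2 co-transfected with a PXR response element and a CYP3A4-promoter luciferase construct) were seeded at 2,000 per well, rested 5 hr at 37C, then exposed to DMSO-dissolved compounds for 24 hr. Activation was read as luciferase luminescence.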

| Structure (SMILES) | Potency [1] | Potency [2] | Potency [3] | Potency [4] | Potency [5] | Potency [6] | Potency [7] | max activation [8] [%] | Potency [9] | Potency [10] | Potency [8] |
| --- | --- | --- | --- | --- | --- | --- | --- | --- | --- | --- | --- |
| COC1=CC(=O)O[C@@H](CCc2ccccc2)C1 | inactive | inactive | inactive | inactive | inactive | 63.6 µM (active) |  |  |  |  |  |
| CC(C)(OO)c1ccccc1 | inactive | inactive | inactive |  | inactive | inactive | inactive |  |  |  |  |
| O=[N+]([O-])c1ccc(F)c([N+](=O)[O-])c1 | inactive | 27.6 µM (active) | inactive | inactive | 27.6 µM (active) | inactive | 24.6 µM (active) | -9.38 | inactive | inactive |  |
| CCCCCCCCCC(=O)O[C@H]1CC[C@H]2[C@@H]3CCC4=CC(=O)CC[C@@H]4[C@H]3CC[C@]12C | inactive | inactive | inactive | inactive | inactive |  | inactive | -0.997 | inactive | inactive |  |
| CNC(C)Cc1ccccc1OC (stereo not drawn) | inactive | inactive | inactive |  | inactive | inactive | inactive |  |  |  |  |
| O=C(O)COc1ccc(Cl)cc1 | inactive | inactive | inactive | inactive | inactive | inactive |  |  |  |  |  |
| Cc1c(F)c(F)c(COC(=O)C2C(/C=C(\Cl)C(F)(F)F)C2(C)C)c(F)c1F (stereo not drawn) | inactive | inactive | inactive |  | inactive | 13.7 µM (active) | inactive |  |  |  |  |
| Cl/C=C\Cl | inactive | inactive | inactive | inactive |  | inactive | inactive |  |  |  |  |
| N#CCc1ccccc1 | inactive | inactive | inactive |  | inactive | inactive | inactive |  |  |  |  |
| CCOC(=O)CBr | inactive | inactive | inactive | inactive | inactive | inactive | inactive |  |  |  |  |
| COc1nn(CSP(=S)(OC)OC)c(=O)s1 | inactive | inactive | inactive | inactive |  | 54.5 µM (active) |  |  |  |  |  |
| O=NN1CCCCCC1 | inactive | inactive | inactive |  | inactive | inactive | inactive |  |  |  |  |
| NC(=O)C(Cl)(Cl)Cl | inactive | inactive | inactive |  | inactive | inactive | inactive |  |  |  |  |
| C=CCC1([C@H](C)CCC)C(=O)NC(=O)NC1=O | inactive | inactive | inactive | inactive | inactive | inactive | inactive |  |  |  |  |
| ClC=C(Cl)Cl | inactive | inactive | inactive |  | inactive | inactive | inactive | -0.508 | inactive | inactive |  |
| COP(=O)(OC)O/C(=C/Cl)c1cc(Cl)c(Cl)cc1Cl | inactive | inactive | inactive | inactive | inactive | 72.4 µM (active) |  |  |  |  |  |

| Structure (SMILES) | Potency [1] | Potency [2] | Potency [3] | Potency [4] | Potency [5] | Potency [6] | Potency [7] | max activation [8] [%] | Potency [9] | Potency [10] | Potency [8] |
| --- | --- | --- | --- | --- | --- | --- | --- | --- | --- | --- | --- |
| Brc1ccccc1 | inactive | inactive | inactive | inactive | inactive | inactive | inactive |  |  |  |  |
| O=C1c2ccccc2C(=O)C1C(=O)C(c1ccccc1)c1ccccc1 | inactive | inactive | inactive | inactive |  |  |  | -0.238 | inactive | inactive |  |
| [O-][Cl+]O | inactive |  | inactive | inactive | inactive | inactive | inactive |  |  |  |  |
| O=[Se]=O | inactive | 24.2 µM (active) | inactive |  | 21.5 µM (active) | inactive |  |  |  |  |  |
| CCCCC(CC)COP(=O)(Oc1ccccc1)Oc1ccccc1 (stereo not drawn) | inactive |  | inactive | inactive | inactive | 7.7 µM (active) | inactive |  |  |  |  |
| CCC(C)(NC(=O)c1cc(Cl)c(C)c(Cl)c1)C(=O)CCl (stereo not drawn) | inactive |  | 61.5 µM (active) | 21.8 µM (active) |  |  | 24.5 µM (active) |  |  |  |  |
| C=CC(=O)OC(C)(C)C | inactive |  | inactive | inactive | inactive | inactive | inactive |  |  |  |  |
| N#CCC#N | inactive |  | inactive |  |  |  | 30.6 µM (active) |  |  |  |  |
| C=CC(C)=O | inactive |  | inactive | inactive | inactive | inactive | inactive |  |  |  |  |
| Nc1nc(=S)[nH][nH]1 | inactive |  | inactive | inactive | inactive | inactive | inactive |  |  |  |  |
| CCCCCCC#N | inactive |  | inactive | inactive | inactive |  | inactive |  |  |  |  |
| O=[N+]([O-])c1cc(C(F)(F)F)cc([N+](=O)[O-])c1Cl | inactive |  | inactive | inactive | 61.4 µM (active) |  | 68.9 µM (active) |  |  |  |  |
| OC(c1ccc(Cl)cc1)(c1ccc(Cl)cc1)c1cccnc1 | inactive |  | inactive | inactive | inactive | 61.1 µM (active) | 61.1 µM (active) |  |  |  |  |
| NC(=O)CI | inactive |  | inactive | inactive | inactive | 69.1 µM (active) | inactive |  |  |  |  |
| CC1CC(CC2CCC(N)C(C)C2)CCC1N (stereo not drawn) | inactive |  | inactive | inactive | inactive | inactive | inactive |  |  |  |  |
| O=C1CN=C(c2ccccc2)c2cc(Cl)ccc2N1CC1CC1 | inactive | inactive | inactive |  | inactive | 25.5 µM (active) |  |  |  | 2 µM (active) | 11.2 µM (active) |
